Assay outcomes: PubChem, National Center for Advancing Translational Sciences (NCATS)
HTT-AS promoter: activates huntingtin-antisense promoter activity. HEK293 HTT-AS promoter firefly luciferase reporter, 24 h; response scale: percent change from vehicle, -100% = no light. Potency, µM (top dose mostly 57.5 µM), for inactives: at the top dose activity change, positive = activation, usual class: activators. 0.24% of 48,000 active. AID 1508624; note: potency is the fitted concentration of half-maximal effect; nearly all actives have a fitted effect of over 55% in size
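Quantitative HTS used concentration series of up to 57.5 uM final on HEK293 luciferase reporter cells, 24 h at 37 degrees C. Readout was Dual-Glo firefly luminescence.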
SKOV3 invasion: blocks SKOV3ip1 adhesion and invasion in omental model. Potency, µM (highest dose often 45.8 µM), for the others: at the highest dose activity change, negative = inhibition, hits mostly inhibitors. SKOV3ip1-GFP adhesion/invasion on 3D omental model, fluorescence. 0.1% of 46,000 active;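 note: potency is the fitted concentration of half-maximal effect; plate controls were DMSO wells for no effect and tomatine positive control wells for full effect; nearly all actives have a fitted effect of over 65% in size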
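Primary human omental fibroblast/mesothelial 3D culture pre-formed 48 h. SKOV3ip1-GFP cells added with compounds (0.36-46 umol/L), incubated 2 h RT/16 h 37 C, fixed; GFP cells quantified at 488/509 nm.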
HTT prom inh: inhibits huntingtin promoter activity. HEK293 HTT promoter firefly luciferase reporter, 24 h. 0.93% of 48,000 active. Potency, µM (doses to about 57.5 µM), without a hit: at the highest dose activity change, negative = inhibition, usual class: inhibitors. AID 1508623; note: potency is the fitted concentration of half-maximal effect; nearly all actives have a fitted effect of over 50% in size
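HEK293 cells carrying firefly luciferase reporters were seeded at 2,500 per well in Opti-MEM and cultured for 24 h. They were then treated with compounds at up to 57.5 uM final for 24 h at 37 degrees C before Dual-Glo luminescence readout.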
NTMT1 inhibitor: NTMT1 methyltransferase inhibition | NTMT1 MTase-Glo SAH luminescence, purified enzyme | Q9BV86 | Potency, µM (series often up to 114 µM), without a hit: top-dose activity change, negative = inhibition, actives largely listed as inhibitors | 2.5% of 59,000 active;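 note: potency is the fitted concentration of half-maximal effect; plate controls were DMSO vehicle for no effect and no enzyme for full effect; nearly all actives have a fitted effect of over 65% in size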
Target sequence (Q9BV86 whole entry, looked up): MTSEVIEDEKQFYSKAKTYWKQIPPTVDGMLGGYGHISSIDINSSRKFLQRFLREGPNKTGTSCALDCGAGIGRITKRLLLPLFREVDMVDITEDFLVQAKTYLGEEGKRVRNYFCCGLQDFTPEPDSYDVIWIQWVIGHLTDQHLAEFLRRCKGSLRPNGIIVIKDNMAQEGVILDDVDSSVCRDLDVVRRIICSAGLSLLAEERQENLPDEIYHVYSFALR
GPR32 ag: agonists of human resolvin D1 receptor DRV1 (GPR32); O75388; CHO-K1 GPR32 beta-arrestin PathHunter luminescence, 90 min; zero percent set by DMSO-only wells; activation, % at 76.9 µM; 2.5% of 48,000 active; AID 1346428;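 active = activation of at least 60% and not above a set upper limit, about 1 call in 100 departs from these limits; inconclusive = activation of 40% to 60%, or above that upper limit; inactive = activation under 40%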; note: 0% is about no effect
Target sequence (O75388 whole entry, looked up): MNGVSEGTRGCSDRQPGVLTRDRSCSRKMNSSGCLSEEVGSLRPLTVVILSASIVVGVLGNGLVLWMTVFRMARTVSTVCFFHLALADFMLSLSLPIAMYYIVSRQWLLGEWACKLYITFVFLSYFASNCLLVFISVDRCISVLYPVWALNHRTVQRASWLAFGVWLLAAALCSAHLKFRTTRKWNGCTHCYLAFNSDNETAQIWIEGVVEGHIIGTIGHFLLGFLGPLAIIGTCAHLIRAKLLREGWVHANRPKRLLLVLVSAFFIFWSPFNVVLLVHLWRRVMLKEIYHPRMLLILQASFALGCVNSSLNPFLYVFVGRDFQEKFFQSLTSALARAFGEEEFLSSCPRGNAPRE
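Using DMSO wells as EC0, agonist-induced signal was taken as chemiluminescence from beta-Gal reconstituted upon beta-arrestin recruitment to GPR32 in CHO-K1 cells after 90 min compound treatment.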
Starred values were filed as active, the others as inactive; i = inactive; ? = inconclusive; . = not tested or not shown; ! = not confirmed by another sample; [ ] = remark or other dose. An excerpt weighted towards active compounds, which were near 4.5% of everything screened. Unless noted, calls come from the whole dose curve; as a rule, active = well fitted curve in the direction sought with a large enough effect; inconclusive = small, poorly fitted or top-dose-only effect, or another doubt; inactive = no such curve, though single readings can be large; an effect the other way counts as inactive or inconclusive.

SMILES | HTT-AS promoter | SKOV3 invasion | HTT prom inh | NTMT1 inhibitor | GPR32 ag
COc1ccc(CCNC(=O)c2cnn(-c3cccc(C)c3)c2C2CCNCC2)cc1OC | -13% | 10% | -7% | -9% | -6
Fc1cc(Nc2nc(-c3ccncc3)nc3ccccc23)ccc1-c1cccnc1 | . | . | . | 6% | .
CCC(=O)N1CCc2cc(S(=O)(=O)CCC(=O)NCc3ccccc3Cl)ccc21 | -9% | 4% | 1% | 7% | -5
COc1ccc(-c2cc(C(F)(F)F)n3nc(C(=O)NCC45CC6CC(CC(C6)C4)C5)cc3n2)cc1OC | -15% | i | ? | ? | -10
N#Cc1cc(NC(=O)C(=O)O)c(Cl)c(NC(=O)C(=O)O)c1 | -2% | . | 3% | 16µM* | -16
CC(=O)Nc1ccc(S(=O)(=O)NCC2CCC(C(=O)NCc3ccccc3)CC2)cc1 (stereo not given) | -15% | i | -3% | 11% | 99*
Brc1csc(CN2CCc3nc(Nc4ccccc4)ncc3C2)c1 | 4% | 4% | 1% | -9% | -11
COc1cc(OC)cc(-c2nc3nc(C)c(CCC(=O)Nc4cc(F)ccc4F)c(C)n3n2)c1 | -20% | i | -16% | -29% | -1
O=C(Nc1nc(-c2ccc(Br)cc2)ns1)c1ccccc1F | -7% | ? | -9% | 2% | 60*
COc1ccc(Nc2cc(C(=O)NCCCN(C)Cc3ccccc3)c3ccccc3n2)c(OC)c1 | -12% | -26% | ? | ? | 65*
Cc1ccc(Nc2ncnc3c2cnn3-c2ccccc2)c(C)c1 | ? | 2% | 23% | 11µM* | 21
O=C(COC(=O)CCCC1=NS(=O)(=O)c2ccccc2N1)Nc1ccc(Br)cc1 | -19% | i | -10% | -2% | ?
Cc1ccc2c(c1)N(C(=O)c1ccc(F)cc1)C(C)(C)CC2(C)c1ccccc1 (stereo not given) | -29% | 4% | 28µM* | -5% | 9
Cc1nc(-c2ccc(S(=O)(=O)Nc3ccc(OC(F)(F)F)cc3)cc2)co1 | -31% | 13% | ? | 12% | 114*
Cc1ccc(NC(=O)c2cc(S(=O)(=O)NCCC3=CCCCC3)ccc2F)cc1F | -90% | 1% | 11µM* | 4% | 1
CCCCN(CC)C(=O)C1CCC(CNS(=O)(=O)c2cccc3nsnc23)CC1 (stereo not given) | -8%[11.5 µM] | i | ? | -12% | 68*
Cc1ccc(-n2nc3c(=O)n(CC(=O)NC(C)C)nc(C)c3c2C)cc1 | -10% | i | -4% | 17% | 0
NCCCC[C@H](NC(=O)[C@@H](NC(=O)[C@H](Cc1c[nH]c2ccccc12)NC(=O)[C@H](CCCCN)NC(=O)[C@H](CCCCN)NC(=O)[C@H](Cc1c[nH]c2ccccc12)NC(=O)[C@H](Cc1c[nH]c2ccccc12)NC(=O)[C@H](CCCCN)NC(=O)[C@@H](N)CCCCN)C(c1ccccc1)c1ccccc1)C(N)=O | . | . | . | 22µM* | .
Cc1ccc(-n2ncc3c(Nc4ccc5c(c4)OCCO5)ncnc32)cc1Cl | 0% | -7% | -6% | 3% | 1
Cc1ccc(S(=O)(=O)N2CCC(c3ccncc3)CC2)c(C)c1 | -84% | -21% | 16µM* | ? | 9
CC(C)c1ccc(NC(=O)CCNS(=O)(=O)c2cccc3nsnc23)cc1 | -21% | 28% | -20% | 0% | 75*
COc1ccc2c(c1)c1c(c(=O)n(-c3ccc(OC)c(OC)c3)c(=O)n1Cc1ccc(C)cc1)n2C | -9% | 51% | -8% | 4% | 2
Cn1nc(-c2ccccc2F)c2cc(C(=O)N3CCN(c4ccc(F)cc4)CC3)sc21 | -78% | -17% | ? | 2% | 20
CCN(CC)C(C)CN1c2ccccc2Sc2ccccc21 (stereo not given) | -1% | . | 14% | -21%[57.5 µM] | 46
CN1CCN(c2cccc(Nc3nn4c(=O)c5ccc(N(C)C)cc5nc4s3)c2)CC1 | . | . | . | 50µM* | .
SMILES | HTT-AS promoter | SKOV3 invasion | HTT prom inh | NTMT1 inhibitor | GPR32 ag
COc1ccc(C(=O)Nc2ccc3oc(-c4cc(Cl)ccc4Cl)nc3c2)cc1Br | -5% | 19% | 6% | 79µM* | 1
Cc1ccc2[nH]c(CSc3nnc(NC(=O)COc4ccccc4)s3)cc(=O)c2c1 | -23% | 1% | -12% | -1% | 76*
CCOc1ccc(NCc2cccn2-c2nnc(N3CCC(C(=O)NCc4cccc(OC)c4)CC3)s2)cc1 | -46% | -38% | ? | -2% | -33
Cc1nn2c(=O)cc(COC(=O)c3ccc(NC(=O)COc4ccc(C)c(C)c4)cc3)nc2s1 | 2% | -10% | -11% | 12% | 20
Cc1ccc(NS(=O)(=O)c2ccc3c(c2)C(C(C)C)C(=O)N3)cc1C (stereo not given) | -5% | 15% | -27% | ? | ?
CS(=O)(=O)N(CC(=O)Nc1ccc(Br)cc1)c1ccccc1Br | -18% | i | -21% | 7% | 61*
CCOC(=O)c1ccccc1NC(=O)COC(=O)CC(C)(C)CC1=NS(=O)(=O)c2ccccc2N1 | -53% | i | ? | -18% | 84*
CCOc1ccccc1C(=O)Nc1ccc2nc(N(CC)CC)cc(C)c2c1 | -4% | -2% | -1% | -5% | -10
COc1ccc(C(Nc2ccccn2)c2ccc3ccc(C)nc3c2O)cc1C (stereo not given) | -31% | i | ? | 11% | 90*
O=C(O)c1ccc(O)c2ncc(NCC3CCCN(CCc4ccccc4)C3)cc12 (stereo not given) | . | . | . | 10% | .
COc1ccc2ccc(=O)oc2c1CC=C(C)C | -15% | 17% | -6% | -4%[57.5 µM] | .
Cc1ccccc1CNC(=O)c1ccc2[nH]c(C)c(C)c2c1 | -10% | -8% | 3% | 79µM* | -10
Cn1nnnc1Sc1ncnc2scc(-c3ccc4c(c3)OCO4)c12 | . | . | . | 89µM* | .
COc1cccc(C2c3c(ncn(-c4ccccc4C#N)c3=N)Oc3ccc4ccccc4c32)c1 (stereo not given) | . | . | . | 79µM* | .
CC1CCC(C(=O)N(c2cc(C#CC(C)(C)C)sc2C(=O)O)C2CCC(O)CC2)CC1 (stereo not given) | -47% | -3% | ? | 17%[57.5 µM] | .
COCCCNc1nc(NCc2ccccc2OC)c2cnn(C)c2n1 | -26% | -3% | ? | ? | 75*
Cc1cc(C)n2nc(SCC(=O)Nc3ccccc3)nc2n1 | -1% | 12% | 8% | ? | 5
CCC(=O)Nc1ccc2nc(SCCOc3ccc(C)cc3OC)sc2c1 | -12% | 4% | -14% | ? | 93*
Clc1ccc(C(c2ccccc2)c2c[nH]c3ccccc23)s1 (stereo not given) | -28% | 6% | -23% | -2% | 107*
O=C1Nc2ccc(C(=O)c3ccco3)cc2/C1=C/c1cc(Cl)c(O)c(Cl)c1 | . | . | . | 4µM* | .
O=C(Nc1ccc(Cl)cc1)c1cc(S(=O)(=O)N2CCCc3ccccc32)ccc1F | -46% | i | 25µM* | -7% | -23
Cc1nn2c(=O)cc(COC(=O)c3ccc(NC(=O)COc4ccccc4F)cc3)nc2s1 | -11% | -5% | -15% | ? | 62*
CC1OC(OC2C(OC3C(O[C@H]4CC[C@@]5(C)C(CC[C@]6(C)C5C(=O)CC5=C7CC(C)(C)CC(O)[C@]7(C)CC[C@]56C)C4(C)C)OC(C(=O)O)C(O)C3O)OCC(O)C2O)C(O)C(O)C1O (stereo not given in full) | . | . | . | 10%[12.6 µM] | .
CCOc1ccc(-n2c(SCC(=O)N3CCCC3)nc3c([nH]c4ccccc43)c2=O)cc1 | -11% | i | -3% | 26% | 77*
